These results are taken from PubChem BioAssay.

Some of the results follow. Activity calls are given as the source filed them.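 How the source made its calls, unless noted: active means mean inhibition above about 50% in the one-dose retest (limit read from the data); inactive means the rest.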

Test [1] has as its target Sentrin-specific protease 8 (Homo sapiens) (UniProt Q96LD8). Description: SENP8 protease inhibitors, retest, confirmation, biochemical, luminescence, single concentration (AID 488912;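 active means mean inhibition across replicates above about 50%, limit read from the data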). To be noted: Recombinant SENP8, Z-RLRGG-aminoluciferin luminescence, 60 min; at 12.5 µM; stronger effect = higher value.
Test [2] has as its target Sentrin-specific protease 6 (Homo sapiens) (UniProt Q9GZR1). Description: SENP6 protease inhibitors, confirmation, biochemical, luminescence, single concentration (AID 488915). As to conditions: recombinant SENP6, Z-RLRGG-aminoluciferin luminescence; at 12.5 µM; stronger effect = higher value.
The target of test [3] is Sentrin-specific protease 7 (Homo sapiens) (UniProt Q9BQF6). Kind of test: SENP7 protease inhibitors, retest, confirmation, biochemical, luminescence, single concentration (AID 488917). To be noted: recombinant SENP7, Z-RLRGG-aminoluciferin luminescence, 40 min; at 12.5 µM; stronger effect = higher value.
Sentrin-specific protease 7 (Homo sapiens), sequence (Q9BQF6 706-1050 limits assumed): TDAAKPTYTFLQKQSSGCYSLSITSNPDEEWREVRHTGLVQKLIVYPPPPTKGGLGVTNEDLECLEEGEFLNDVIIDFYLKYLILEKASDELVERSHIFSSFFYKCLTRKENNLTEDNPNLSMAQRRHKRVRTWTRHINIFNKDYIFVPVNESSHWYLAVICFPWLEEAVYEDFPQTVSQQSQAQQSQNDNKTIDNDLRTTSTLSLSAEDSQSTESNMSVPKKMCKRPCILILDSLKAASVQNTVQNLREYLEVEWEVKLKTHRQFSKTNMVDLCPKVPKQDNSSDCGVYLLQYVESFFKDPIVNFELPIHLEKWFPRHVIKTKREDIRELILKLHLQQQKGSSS
Test [4] has as its target Caspase-3 (Homo sapiens) (UniProt P42574). Description: caspase-3 protease inhibitors, confirmation, selectivity assay for SENP inhibitor project, biochemical, single concentration (AID 488918;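 active means mean inhibition above about 50%, limit read from the data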;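 further: plate controls were enzyme with DMSO for no effect and wells without caspase-3 for full effect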). To be noted: purified caspase-3, Z-DEVD-aminoluciferin luminescence, 60 min; at 12.5 µM; stronger effect = higher value.
Test [5] in a line: luciferase luminescence interference by compounds, confirmation, artefact control for SENP inhibitor project, biochemical, single concentration, SENP8 reaction pre-completed (AID 488919;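 active means mean inhibition above about 50% when retested at one dose, limit read from the data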;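 further: plate controls were DMSO wells with completed reaction for no effect and substrate without enzyme for full effect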). As to conditions: Pre-incubated SENP8/Z-RLRGG-aminoluciferin, at 12.5 µM, stronger effect = higher value.
Test [6] addresses Tumor necrosis factor receptor superfamily member 10B (Homo sapiens) (UniProt O14763). Description: caspase-8 TRAIL sensitization, hit retest, confirmation, cell-based, NB7+caspase-8, with/without TRAIL, luminescence panel (AID 651596; in the data active means activity above about 50%). As to conditions: NB7 neuroblastoma + caspase-8, TRAIL sensitization, luminescence viability, with TRAIL, mean of runs, at 10 µM, stronger effect = higher value.

Test in test [7]: as above
To be noted: NB7 neuroblastoma + caspase-8, without TRAIL, luminescence viability, without TRAIL, mean of runs, at 10 µM.

The nature of test [8]: inhibitors of PAF-induced NF-kB signaling, retest, confirmation, cell-based, GFP fluorescence, single concentration (AID 602472; in the data active means inhibition above about 40%;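 further: stimulus PAF is a Pseudomonas aeruginosa filtrate and not platelet activating factor; plate controls were DMSO wells with stimulus for no effect and unstimulated DMSO wells for full effect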). As to conditions: KKLEB CF airway cells, overnight, at 5 µM, stronger effect = higher value.
Test [9] in a line: inhibitors of PAF-induced NFkB signaling in CF airway cells, dose response, cell-based, uHTS hits, panel, cytotoxicity readout (AID 624344). As to conditions: CF bronchial epithelial cells, PAF-induced NFkB reporter inhibition, with PAF, run 1; at 79 µM (top of the series) unless noted.
Test in test [10]: as above
As to conditions: CF bronchial epithelial cells, PAF-induced NFkB reporter inhibition, with PAF, run 2; at 79 µM (top of the series) unless noted.

The nature of test [11]: Apaf-1 inhibitors, single-dose retest, confirmation, biochemical, fluorescence, DEVD-Rh110, 20 µM (AID 504614;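 active means mean inhibition of at least 40% at 20 µM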;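 further: plate controls were DMSO wells for no effect and DEVD-CHO caspase inhibitor control wells for full effect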). As to conditions: reconstituted apoptosome, caspase-3 DEVD-Rh110 fluorescence; at 20 µM; stronger effect = higher value.
The nature of test [12]: Rh110 fluorescence interference by putative Apaf-1 inhibitors, confirmation, artefact control for Apaf-1 inhibitor project, biochemical, 20 µM (AID 504615;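 active means signal rise of 40% or more at 20 µM, treated as a fluorescence artifact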). As to conditions: quenched caspase reaction, at 20 µM, stronger effect = higher value.
Test [13] in a line: fluorescence interference of Apaf-1 inhibitor hits, dose response, artefact control for Apaf-1 inhibitor project (AID 588538; call rule not given here). To be noted: fluorescence interference counterscreen, Apaf-1 assay format.
The target of test [14] is Protein Mdm4 (Homo sapiens) + E3 ubiquitin-protein ligase Mdm2 (Homo sapiens) (UniProt O15151+Q00987). Kind of test: retested Mdm2-MdmX interaction blockers, confirmation, cell-based, luminescence, single concentration, set 2 (AID 504601;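 active means mean inhibition of the luminescence signal across two replicates at or above 26 percent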). As to conditions: SaOS-2 split-luciferase Mdm2/MdmX complementation, at 8 µM, stronger effect = higher value.
Protein Mdm4 (Homo sapiens) + E3 ubiquitin-protein ligase Mdm2 (Homo sapiens), sequence (O15151 whole entry, looked up): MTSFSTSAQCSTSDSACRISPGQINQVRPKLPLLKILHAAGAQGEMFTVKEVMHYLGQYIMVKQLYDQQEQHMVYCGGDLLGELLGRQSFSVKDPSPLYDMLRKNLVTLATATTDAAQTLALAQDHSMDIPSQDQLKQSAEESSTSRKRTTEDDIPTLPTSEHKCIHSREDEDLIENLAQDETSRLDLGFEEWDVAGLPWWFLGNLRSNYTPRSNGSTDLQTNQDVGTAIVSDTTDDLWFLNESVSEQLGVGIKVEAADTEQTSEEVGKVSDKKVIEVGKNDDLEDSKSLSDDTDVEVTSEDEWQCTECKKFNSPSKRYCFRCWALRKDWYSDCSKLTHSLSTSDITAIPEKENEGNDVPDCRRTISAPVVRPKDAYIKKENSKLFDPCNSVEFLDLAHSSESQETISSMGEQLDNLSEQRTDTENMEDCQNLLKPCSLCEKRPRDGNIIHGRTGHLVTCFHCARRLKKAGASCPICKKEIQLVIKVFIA
Protein Mdm4 (Homo sapiens) + E3 ubiquitin-protein ligase Mdm2 (Homo sapiens), sequence (Q00987 whole entry, looked up): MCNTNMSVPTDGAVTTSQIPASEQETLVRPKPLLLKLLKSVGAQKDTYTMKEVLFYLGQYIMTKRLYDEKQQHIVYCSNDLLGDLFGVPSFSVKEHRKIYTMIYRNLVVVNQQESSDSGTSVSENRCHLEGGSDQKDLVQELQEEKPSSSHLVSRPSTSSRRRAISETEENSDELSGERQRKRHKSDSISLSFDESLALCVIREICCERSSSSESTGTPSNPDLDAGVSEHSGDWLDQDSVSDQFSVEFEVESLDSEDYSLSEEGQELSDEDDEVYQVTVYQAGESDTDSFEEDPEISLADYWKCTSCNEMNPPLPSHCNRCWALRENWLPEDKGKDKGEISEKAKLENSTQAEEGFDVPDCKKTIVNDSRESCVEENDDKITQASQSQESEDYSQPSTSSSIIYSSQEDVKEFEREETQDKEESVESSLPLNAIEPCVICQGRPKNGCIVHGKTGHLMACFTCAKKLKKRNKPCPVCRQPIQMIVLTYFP
The nature of test [15]: Peg3 promoter reporter inhibitors, retest, confirmation, cell-based, HeLa, luciferase reporter, single concentration (AID 602417;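 active means at 20 µM dose, 40% or more inhibition averaged across four replicates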). To be noted: HeLa PEG-Prom luciferase reporter, luminescence, overnight; at 20 µM; stronger effect = higher value. (Reporter assays use an easily measured gene product as a stand-in for the process of interest.)
In test [16] the target is PEG-3 (UniProt Q6IN02). Description: Peg3 promoter luciferase inhibitors, potency, dose response, cell-based, HeLa, CREF/GAPDH counter-screen panel (AID 624167). As to conditions: CREF/GAPDH counter-screens; HeLa PEG-Prom luciferase reporter, overnight, run 1, dose range 1, at 100 µM (top of the series) unless noted. Background: The purpose of a counterscreen is to sort out artefacts and off-target activity.
PEG-3, sequence (Q6IN02 whole entry, looked up): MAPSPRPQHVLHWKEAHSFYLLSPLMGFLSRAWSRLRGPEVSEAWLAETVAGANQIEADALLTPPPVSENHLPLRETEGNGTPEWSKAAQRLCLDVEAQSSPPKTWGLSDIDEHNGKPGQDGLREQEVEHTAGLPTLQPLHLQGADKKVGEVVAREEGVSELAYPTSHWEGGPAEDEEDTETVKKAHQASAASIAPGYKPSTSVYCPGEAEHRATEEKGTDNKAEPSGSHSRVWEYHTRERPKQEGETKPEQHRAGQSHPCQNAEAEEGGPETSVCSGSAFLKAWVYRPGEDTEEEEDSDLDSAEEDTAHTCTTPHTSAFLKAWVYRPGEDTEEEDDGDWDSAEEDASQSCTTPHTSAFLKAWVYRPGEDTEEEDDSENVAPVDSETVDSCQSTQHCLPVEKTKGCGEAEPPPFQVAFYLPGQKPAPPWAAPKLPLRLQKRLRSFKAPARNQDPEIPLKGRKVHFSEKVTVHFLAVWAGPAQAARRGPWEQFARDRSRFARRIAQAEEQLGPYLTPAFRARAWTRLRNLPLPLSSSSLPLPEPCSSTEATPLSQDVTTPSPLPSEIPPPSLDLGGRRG

In test [17] the target is PEG-3 (UniProt Q6IN02). Described as above. As to conditions: CREF/GAPDH counter-screens; HeLa PEG-Prom luciferase reporter, overnight, run 2, dose range 1, at 100 µM (top of the series) unless noted.
For test [18], the system named is Rat fibroblasts (CREF). The description is as above. As to conditions: CREF/GAPDH counter-screens; run 1, dose range 1, at 100 µM (top of the series).
The test system of test [19] is Rat fibroblasts (CREF). Described as above. As to conditions: CREF/GAPDH counter-screens; run 2, dose range 1, at 100 µM (top of the series).
The nature of test [20]: inhibition of Brca1/Bard1 split-luciferase complementation, confirmation, counter-screen for Mdm2/MdmX interaction inhibitor project, luminescence, single concentration (AID 504668; call rule not given here). To be noted: Brca1/Bard1 bimolecular luciferase complementation counterscreen, at 8 µM, stronger effect = higher value.
Test [21] in a line: HIF-2a reporter inhibitor retest, confirmation, luminescence, 786-0 RCC cells (AID 651580;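 active means mean inhibition across four replicates of at least 40 percent at the single tested concentration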). As to conditions: HIF-2a luciferase reporter luminescence, overnight, at 18.8 µM, stronger effect = higher value.
Test [22] is described as follows: HIF-1a luciferase reporter signal reduction – MiaPaCa-2 cells, single concentration, counter-screen for HIF-2a inhibitor project, confirmation (AID 651589;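 active means mean inhibition of the reporter signal across four replicates at the single tested dose of 50% or more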). As to conditions: MiaPaCa-2 HIF-1a luciferase reporter, desferoxamine, overnight; at 18.8 µM; stronger effect = higher value.

Sentrin-specific protease 8 (Homo sapiens), sequence (Q96LD8 whole entry, looked up): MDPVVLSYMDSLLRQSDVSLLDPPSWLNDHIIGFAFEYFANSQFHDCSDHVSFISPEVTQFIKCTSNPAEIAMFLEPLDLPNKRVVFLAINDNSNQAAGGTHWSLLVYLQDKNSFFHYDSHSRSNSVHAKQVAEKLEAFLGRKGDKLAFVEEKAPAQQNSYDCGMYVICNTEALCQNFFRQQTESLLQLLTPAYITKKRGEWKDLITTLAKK
Sentrin-specific protease 6 (Homo sapiens), sequence (Q9GZR1 628-1112 limits assumed): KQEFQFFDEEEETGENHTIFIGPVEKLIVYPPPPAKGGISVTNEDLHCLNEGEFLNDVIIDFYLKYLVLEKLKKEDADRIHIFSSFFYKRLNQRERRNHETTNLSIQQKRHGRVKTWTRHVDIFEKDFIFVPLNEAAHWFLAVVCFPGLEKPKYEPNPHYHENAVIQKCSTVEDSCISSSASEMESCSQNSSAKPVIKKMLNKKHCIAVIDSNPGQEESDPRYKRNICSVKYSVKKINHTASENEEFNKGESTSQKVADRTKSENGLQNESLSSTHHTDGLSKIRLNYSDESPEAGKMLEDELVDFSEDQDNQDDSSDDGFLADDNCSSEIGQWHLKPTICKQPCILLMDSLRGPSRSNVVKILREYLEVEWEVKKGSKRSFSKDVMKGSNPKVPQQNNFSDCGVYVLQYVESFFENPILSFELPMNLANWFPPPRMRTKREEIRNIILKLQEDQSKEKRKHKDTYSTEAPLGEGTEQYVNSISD
Caspase-3 (Homo sapiens), sequence (P42574 28-227 limits assumed): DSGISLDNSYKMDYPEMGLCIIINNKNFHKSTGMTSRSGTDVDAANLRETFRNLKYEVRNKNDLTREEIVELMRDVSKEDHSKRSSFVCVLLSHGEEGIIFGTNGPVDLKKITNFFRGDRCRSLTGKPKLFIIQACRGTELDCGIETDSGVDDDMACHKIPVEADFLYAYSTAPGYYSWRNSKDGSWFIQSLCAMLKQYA
Tumor necrosis factor receptor superfamily member 10B (Homo sapiens), sequence (O14763 whole entry, looked up): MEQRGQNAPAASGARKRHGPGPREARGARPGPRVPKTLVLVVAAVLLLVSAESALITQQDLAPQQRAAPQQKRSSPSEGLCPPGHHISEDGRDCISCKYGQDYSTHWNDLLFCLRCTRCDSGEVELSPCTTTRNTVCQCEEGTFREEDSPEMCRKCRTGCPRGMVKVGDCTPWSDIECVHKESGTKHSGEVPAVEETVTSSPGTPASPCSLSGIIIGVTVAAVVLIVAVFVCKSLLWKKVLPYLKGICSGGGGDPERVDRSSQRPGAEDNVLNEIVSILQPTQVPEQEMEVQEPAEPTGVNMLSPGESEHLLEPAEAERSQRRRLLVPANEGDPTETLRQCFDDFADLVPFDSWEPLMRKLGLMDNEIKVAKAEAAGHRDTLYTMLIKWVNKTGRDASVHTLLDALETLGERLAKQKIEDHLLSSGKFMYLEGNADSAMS

As for `CC(=C/c1ccccc1)/C=N/NC(=O)c1cc(C)oc1C`, the inhibition (as a rule, the change of the read-out against control, counted positive when it falls) is 14.3% (inactive) in [1]; 46.8% (inactive) in [2]; 23.5% (inactive) in test [3]; 86.4% (active) in [4]; -2.7% (inactive) in test [5]. Further, the activity in test [6] was found to be 58.5%; in [7], 63.6%.
As to `O=C(Nc1nnc(S(=O)(=O)N2CCCCCC2)s1)c1cccc(Br)c1`, the inhibition in [1] was 42.1% (inactive); in test [2] it was 31.9% (inactive); in test [3] it was 21.7% (inactive); in [4], 28.6% (inactive); in [5], 29.4% (inactive); in test [8], 77.4% (active). The inhibition turned out to be 83% in test [9] and 68.3% in test [10].
For `Cc1oc2c(c1C(=O)N1CCOCC1)C(=O)c1ccccc1C2=O`, the inhibition was 27.7% (inactive) in [1]; 61% (active) in test [2]; 6% (inactive) in [3]; 87.5% (active) in test [4]; -2.3% (inactive) in test [5]; 52.9% (active) in [11]. In addition, the activation (fluorescence interference) in test [12] is 8.76% (inactive). Also, the IC50 (as a rule, the concentration that inhibits the measured activity by half) in test [13] is > 100 µM (inactive).
Turning to `O=C(CCCN1C(=O)/C(=C/c2ccccc2)SC1=S)Nc1ccc(O)cc1`, the inhibition in [14] was 80.2% (active).
As to `Cc1ccc2nc(-c3ccc(Br)cc3)cn2c1`, the inhibition in [1] was 7.3% (inactive); in test [2], 34.4% (inactive); in test [3], 70% (active); in test [4] it was 51.5% (active); in [5], -8.6% (inactive); in test [15], 49.5% (active). In addition, the inhibition in test [16] was 101%; in test [17], 88.9%; in test [18], 93.6%; in test [19] it was 85.5%.
In the case of `O=C(Nc1ccc(Cl)cn1)c1ccc2c(c1)OCCO2`, the inhibition in test [1] was -5.1% (inactive); in [2] it was 71.4% (active); in [3] it was 92.9% (active); in test [4], 82.8% (active); in test [5] it was 76.4% (active). The activity in test [6] came out at 67.6%; in test [7], 71.8%.
`CC(=O)c1ccc(S(=O)(=O)N2CCN(C(=O)/C=C/c3ccc4ccccc4n3)CC2)cc1`: the inhibition in [14] is 85.2% (active).
As for `Cc1cnc(NC(=O)c2ccccn2)s1`, the inhibition was 74.2% (active) in test [1]; 75.6% (active) in [2]; 92.3% (active) in [3]; 91.7% (active) in test [4]; 67.2% (active) in [5]. In addition, the activity was 63.5% in test [6] and 64.5% in [7].
Regarding `CCN1C(=O)c2cccc3c(N)ccc1c23`, the inhibition in test [1] is 22% (inactive); in test [2], 41.5% (inactive); in test [3], 15.6% (inactive); in test [4] it was 2.1% (inactive); in test [5], -6.4% (inactive); in [11], 70.1% (active). For the same molecule, the activation (fluorescence interference) in [12] is 2.39% (inactive). Also, the IC50 in [13] was > 100 µM (inactive).
On to `Cc1ccsc1C(=O)OCC(=O)c1cc(C)n(CC2CCCO2)c1C` (stereo not given), for which the inhibition was 35.3% (inactive) in test [1]; 97.2% (active) in test [2]; 102% (active) in [3]; 96.7% (active) in test [4]; 58.8% (active) in test [5]; 28.9% (active) in test [20]. The inhibition in [15] is 80.8% (active); in test [21] it was 65.9% (active); in test [22] it was 80.2% (active); in [16], 96.8%; in [17], 92.7%. In addition, the activity in [6] amounted to 74.5%; in test [7], 68.1%.
